Compounds without any hit were thinned out: in the full panel of roughly 83,000, 20% have a hit.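 Treatment: one concentration, 48 hours, 96-well format. Scoring: percent growth, with anything below 10 considered active.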 Unmarked numbers belong to inactive results.

This experiment concerns HL-60(TB) leukemia. As to the kind of experiment: NCI-60 one-dose screen, 48 h (100 = growth as untreated, 0 = no growth, -100 = all killed). The following applies: 10 µM unless noted.
Consider `COc1ccc(Oc2ccc(/C=C/C(=O)c3cc4ccccc4oc3=O)cc2)cc1`, for which the growth was 31.1%.

`O=C(COc1ccc(Cl)cc1Cl)Oc1coc(CSc2nc3ccccc3s2)cc1=O`: the growth is 100%.

Regarding `CN(C)CCC(=O)c1c[nH]c2ccccc12`, the growth was 96.5%.

With `OCCNc1nccc(N2CCN(c3ccnc4cc(Cl)ccc34)CC2)n1`, the growth was 47.8%.

`Cc1ccc2nc3c(nc2c1)-c1cccc2cccc-3c12`: the growth was 93.5%.

As for `Cc1c(CC(=O)OCCO)cc(-c2ccc(Cl)cc2)n1-c1ccccc1`, the growth is 95.7%.

These data come from PubChem BioAssay (NCI).
